This passage reports max response and Potency results from PubChem BioAssay (Tox21).

Values joined by “and” are separate entries in the source; they are usually repeats but may differ in a detail not shown here. Equal entries are not always repeated. Results filed as inconclusive are left out. Some compounds were tested as several samples or in several runs, with calls that do not always agree. Unmarked numbers belong to inactive results. Active and inactive are the calls of the source. Calls follow the shape of the dose curve; as a rule, active = well fitted cell-killing curve with a large enough effect in the repeat runs; inconclusive = weak or mixed curves, or effect the other way; inactive = flat fitted curve, though single readings scatter.
% is scaled to controls: 0 for no effect and ±100 for the full control effect; potency is read from the fitted curve at half-maximal effect.

The assay in a line: qHTS RealTime-Glo MT Cell Viability Assay in HEK293 cells - 40 hour (AID 1224874). Also: nearly all actives have a fitted effect of over 50% in size. Particulars: RealTime-Glo luminescence; max response: hits give low values. An excerpt: U.S. Tox21 Program National Center for Advancing Translational Sciences [NCATS] NIH Chemical Genomics Center [NCGC] U.S. Environmental Protection Agency [EPA] National Institutes of Environmental Health Sciences [NIEHS] National Toxicology Program [NTP] U.S. Food and Drug Administration [FDA] Tox21 Assay Overview: Measure of cell viability is critical in the cell-base assay. Analysis of cell viability is necessary for the characterization of cell responses to cytotoxic drugs and environmental stress. A RealTime-Glo MT Cell Viability Assay to monitor cell viability in real time of continues cell culture during 40 hours of compound treatment was used to screen Tox21 10K library compounds in Hek293 cells. The RealTime-Glo MT Cell Viability Assay is a nonlytic, homogeneous, bioluminescent method to measure cell viability in real time using a simple, plate-based method. The assay involves adding NanoLuc luciferase and a cell-permeant prosubstrate to cells in culture. Viable cells reduce the proprietary prosubstrate to generate a substrate for NanoLuc luciferase. This substrate diffuses from cells into the surrounding culture medium, where it is rapidly used by the NanoLuc Enzyme to produce a luminescent signal. The signal correlates with the number of viable cells, making the assay well suited for cytotoxicity studies.
Tox21 Assay Protocol Summary: The mixture of Hek293 cell suspension and reagents were dispensed at 600cells/6 ul/well in 1536-well tissue culture treated black solid bottom plates using a Multidrop dispenser. After the assay plates were incubated at a 37 C/5% CO2 incubator for 5 hours, 23 nL of compounds dissolved in DMSO, positive and negative controls was transferred to the assay plate by a pintool work station. The plates were incubated at 37 C for 40 hours. The luminescence intensity were measured at 0h, 8h, 16h, 24h, 32h and 40h time points using ViewLux plate reader during compound treatment.
As for `COP(=O)(OC)C(O)C(Cl)(Cl)Cl` (stereo not given), the max response is -4.55% and 3.86%. The same measure, in the same setting: for `CNC` the value was 5.34% and 10.3%. Regarding `CCCCCC[n+]1ccccc1`, the max response was -3.16% and the Potency is 27.8 µM (active) [middle of 5 runs]. Turning to `CCCCCCCCCCCCCCCCn1cc[n+](C)c1`, the max response is 12.2%; the Potency was 7.93 µM (active) and 4.4 µM (active) and 2.76 µM (active). As to `CCCn1cc[n+](C)c1`, the max response is 9.61% and -4.66% and 2.37%. Same read-out and setting: for `Cc1cc(Cl)ccc1N` the value was 9.86% and 3.76% and 5.35%. `Oc1cccc2cccnc12`: the Potency was 13.9 µM (active) and 23.3 µM (active) and 12.7 µM (active); the max response was -0.234%. Consider `O=C(O)CC(O)(CC(=O)O)C(=O)O`, for which the max response is 6.24% and 7.96% and 3.83%. Same read-out and setting: for `CC(Cl)(Cl)C(=O)O` the value was 2.34% and 8.45% and 2.19%. For the compound `CCOP(=S)(OCC)Oc1ccc2c(C)c(Cl)c(=O)oc2c1`, the max response was -24.9%; the Potency was 12.4 µM (active) and 43.6 µM (active). Consider `Nc1ccc(-c2ccc(N)cc2)cc1`, for which the max response is -0.165% and -5.77% and -8.89%. `CC[N+]1(C)CCCC1`: the Potency is 21.9 µM (active) and the max response was 3.6% [middle of 4 runs]. `CN(C)[C@@H]1C(=O)C(C(N)=O)=C(O)[C@@]2(O)C(=O)C3=C(O)c4c(O)cccc4[C@@](C)(O)[C@H]3[C@H](O)[C@@H]12`: the max response was 8.46% [middle of 4 runs]. On the same count and under the same terms, in the case of `CCC[N+]1(C)CCCCC1` it was -1.58% and 7.15% and 0.391%; in that of `CCCC[n+]1cccc(C)c1`, 7.15% [middle of 6 runs]. Still for that read-out and setting: in the case of `COP(=O)(OC)OC=C(Cl)Cl` it was 12.8% and 2.89% and 15.7%. For the compound `Nc1ccc(-c2ccc(N)c(Cl)c2)cc1Cl`, the Potency is 12.4 µM (active) and 14.4 µM (active) and 12.3 µM (active). With `O=C(O)CCl`, the max response was 1.08% and -1.37%. Take `CC(=O)[O][Hg][c]1ccccc1`: the Potency was 306 nM (active) and 977 nM (active) and 213 nM (active). With `Nc1ccc(Cl)cc1`, the max response was -5.43% and 1.39%. Same read-out and setting: in the case of `CCn1cc[n+](C)c1C` it was -4.04% and 1.14% and -16.1%; in that of `O=C(O)COc1ccc(Cl)cc1Cl`, 5.16% [middle of 6 runs]. The same measure, in the same setting: in the case of `CCCC[N+]1(C)CCCCC1` it was -0.0247% [middle of 5 runs]; in that of `COc1ccccc1N`, 3.5% [middle of 4 runs]. Same read-out and setting: in the case of `O=P1(N(CCCl)CCCl)NCCCO1` (stereo not given) it was 4.44% and 0.328% and -5.68%; in that of `Cc1cc(-c2ccc(N)c(C)c2)ccc1N`, -20.5% and -19.5% and -26%. Consider `CCCCCCCCCCCC(=O)O`, for which the max response is 0.697% and -0.0798% and 0.587%. Still for that read-out and setting: in the case of `CCCCCCCCCCCCn1cc[n+](C)c1` it was 14.2%. Regarding `CCCCCCCCCCCCCC[P+](CCCCCC)(CCCCCC)CCCCCC`, the Potency was 2.47 µM (active) and 1.75 µM (active) and 1.23 µM (active). `Nc1ccccc1`: the max response was -1.34% [middle of 4 runs]. Regarding `O=C(O)c1ccccc1O`, the max response is 2.39% [middle of 5 runs]. On to `COc1ccc(N)cc1`, for which the max response is -4.85% [middle of 4 runs]. Turning to `CCCCCCn1cc[n+](C)c1`, the Potency was 19.7 µM (active) [middle of 5 runs]. As to `CC[N+](CC)(CC)CC`, the max response was 2.86% and 1.18% and -0.431%. In the case of `CC(=O)O`, the max response is 1.59% [middle of 4 runs].
